A selection: hits, their analogues and other compounds. The true share with any hit is near 6.3%.
MK inhibit = S. pneumoniae mevalonate kinase inhibition | purified MK, PK/LDH-coupled NADH absorbance 340 nm | inhibition, % at 10 µM | 0.48% of 65,000 active | AID 555;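 active = ranked among the strongest by inhibition in the single 10 µM screen, a fixed top-ranked set picked for dose follow-up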
Fluor 339 460 = intrinsic fluorescence of library compounds, ex339/em460 – biochemical, MLSMR library, data from DPM-DC assay, artefact control, profiling panel; fluorescence fold increase at 10 µM; 5.5% of 65,000 active; compound autofluorescence, ex339/em460 nm, NADH buffer; stronger effect = higher value; 1 = no-compound wells, NADH background;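 active = at 10 µM, mean starting fluorescence two-fold or more over control wells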;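 note: signal is the first read of a kinetic run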
NADH enzymes = inhibitors of enzymes used to reach an NAD/NADH endpoint; AID 774; coupled PK/LDH NADH assays, four targets; 0.02% of 65,000 active; IC50, µM (doses to about 10 µM);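 active = single-dose screening hits from any of four coupled enzyme assays that gave an IC50 when retested across doses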;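 note: the DPM-DC format reads NADH fluorescence rather than 340 nm absorbance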
DPM-DC inhibit = S. pneumoniae DPM-DC inhibition; calls only at 10 µM; 0.49% of 65,000 active; purified DPM-DC, PK/LDH coupled NADH fluorescence;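 active = the 320 compounds with the highest percent inhibition in the single-dose primary screen, excluding strongly autofluorescent ones, cut at about 32% in these data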;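 note: kinetic rate of NADH fluorescence loss reporting ADP formed by the decarboxylase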
PMK inhibit = inhibitors of Streptococcus pneumoniae phosphomevalonate kinase; inhibition, % at 10 µM; purified PMK, PK/LDH-coupled NADH absorbance 340 nm; 0.49% of 65,000 active;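 active = top-ranked compounds by inhibition in the single 10 µM screen, taking a fixed number of the strongest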
A340 absorber = compounds absorbing at 340 nm. fold change at 10 µM. 65,000 tested, under 10 active. compound absorbance at 340 nm, fold over control;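 active = at 10 µM dose, initial 340 nm absorbance at least 2 fold that of control wells; inactive = change under 2 fold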;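 note: initial absorbance extrapolated from kinetic A340 decline of NADH oxidation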
Large screens that a line does not name were inactive.

O=C1Nc2ccc(S(=O)(=O)N3CCOCC3)c3cccc1c23	Fluor 339 460 4 (not shown: DPM-DC inhibit)
COc1ccc(NS(=O)(=O)c2coc(C(N)=O)c2)cc1Cl	none
Nc1ccc(C(=O)c2ccc3c(c2)OCCO3)cc1N	none
CCN(CC)c1ccc(-n2cc3c(=O)n(C)c(=O)n(C)c3c2)cc1	Fluor 339 460 3.7 (not shown: DPM-DC inhibit)
CC(C)Cc1nc2oc3c(NCC4CCCO4)ncnc3c2c2c1CCC2 (configuration not stated)	Fluor 339 460 2.6
CCN1CCN(c2cc(C)c3cc(NC(=O)c4ccc5c(c4)OCO5)ccc3n2)CC1	none
NC(=O)CCc1c[nH]c2ccccc12	none
CCOc1ccccc1NC(=O)Cn1cnc2c(cnn2-c2ccc(C)c(C)c2)c1=O	none
O=C(CCSc1nc(-c2ccco2)cc(C(F)(F)F)n1)Nc1ccc2c(c1)OCO2	none
CCCn1c(CCC(=O)O)ccc1-c1ccc(OC)cc1	Fluor 339 460 3.5 (not shown: DPM-DC inhibit)
CCOC(=O)N1CCN(Cc2nc3c(c(=O)[nH]c(=O)n3C)n2Cc2cc(C)ccc2C)CC1	none
COc1cc2nc(N3CCN(C(=O)C4COc5ccccc5O4)CC3)nc(N)c2cc1OC (configuration not stated)	Fluor 339 460 2.5 (not shown: DPM-DC inhibit)
O=C(CCCCCN1C(=O)c2ccccc2C1=O)NCc1ccccn1	none
CCOC(=O)c1cc2c(=O)n3cccc(C)c3nc2n(Cc2cccnc2)c1=N	Fluor 339 460 2.25 (not shown: DPM-DC inhibit)
COc1ccc(CCn2c(N)c(C(=O)NCc3ccco3)c3nc4ccccc4nc32)cc1OC	Fluor 339 460 3.6 (not shown: DPM-DC inhibit)
COc1ccc2c(c1)c(C(=O)CNc1nc(C)cs1)c(C)n2C	PMK inhibit 27.0
CCCOC(=O)CCc1n[nH]c(=O)[nH]c1=O	none
c1ccc(CCn2nnnc2C(c2cccs2)N2CCOCC2)cc1 (configuration not stated)	PMK inhibit 25.0
COCCn1c(=N)c(C(=O)NCCc2ccccc2)cc2c(=O)n3cccc(C)c3nc21	Fluor 339 460 2.5 (not shown: DPM-DC inhibit)
CCCn1c(C)nc2c(c1=O)c1nc3ccccc3nc1n2CCc1ccccc1	Fluor 339 460 3.1 (not shown: DPM-DC inhibit)
O=C(NCc1ccco1)C1CCCN(S(=O)(=O)c2cccc3cccnc23)C1 (configuration not stated)	none
O=C(NCc1ccco1)c1cnn2c(C(F)(F)F)cc(-c3ccccc3)nc12	none
COC(=O)C1CCN(C(=O)COC(=O)CC(NC(N)=O)c2ccc(Cl)cc2)CC1 (configuration not stated)	none
COc1ccccc1-c1cc(C(F)(F)F)nc(S(=O)(=O)CCCC(=O)Nc2cc(C)on2)n1	Fluor 339 460 3.7 (not shown: DPM-DC inhibit)
CCN1CCN(Cc2c(C)[nH]c3ccc(OC)cc3c2=O)CC1	none
COCCCn1c(=N)c(C(N)=S)cc2c(=O)n3cccc(C)c3nc21	none
Cc1cc(-n2c(=O)c(C#N)cc3c(=O)n4ccccc4nc32)no1	Fluor 339 460 3.8 (not shown: DPM-DC inhibit)
CCS(=O)(=O)N1CCN(Cc2ccccc2OC)CC1	none
Fc1cccc(Cl)c1CSc1nnc(COc2cccc3cccnc23)o1	none
CC1CN(S(=O)(=O)c2cccc(C(=O)OCC(=O)Nc3ccc4c(c3)OCO4)c2)CC(C)O1 (configuration not stated)	none
CCOC(=O)N1CCC(NC(=O)c2cc3cc4cc(OC)ccc4nc3o2)CC1	Fluor 339 460 5.1 (not shown: DPM-DC inhibit)
O=C1N2CN(C(c3ccccc3)c3ccccc3)CN=C2SC1(CO)CO	none
c1nc(N2CCNCC2)c2sc3nc(N4CCOCC4)c4c(c3c2n1)CCC4	Fluor 339 460 2.1 (not shown: DPM-DC inhibit)
C=CCn1c(NC(=O)c2ccccc2Cl)c(C#N)c2nc3ccccc3nc21	Fluor 339 460 3.84 (not shown: DPM-DC inhibit)
COC(=O)c1cc(Cc2ccc(N)c(C(=O)OC)c2)ccc1N	Fluor 339 460 2.15 (not shown: DPM-DC inhibit)
CCOC(=O)c1oc2ccccc2c1NC(=O)COc1ccc(F)cc1	Fluor 339 460 3.9
Cc1sc2nc(C3CC3)nc(NCCNS(C)(=O)=O)c2c1C	none
CCCCn1c(=NC(=O)c2ccco2)c(C(=O)OCC)cc2c(=O)n3ccccc3nc21	Fluor 339 460 2.2 (not shown: DPM-DC inhibit)
CN1CCN(c2nc(-c3cccs3)cc(C(F)(F)F)n2)CC1	none
COC(=O)c1nc(-c2ccccc2)oc1N(C)C	Fluor 339 460 3.8 (not shown: DPM-DC inhibit)
Oc1oc(-c2ccco2)nc1C=Nc1ccccc1	none
Cc1cccc(C(=O)Nc2ccccc2C(=O)OCc2c(C)noc2C)c1	MK inhibit 42
CCn1nc(NC(=O)c2ccccn2)c2cc3cc(C)ccc3nc21	Fluor 339 460 3
CSc1ccc(CN2CCC(O)CC2)cc1	MK inhibit 58
C=CCn1c(=N)c(C(=O)OC)cc2c(=O)n3cccc(C)c3nc21	Fluor 339 460 3.75 (not shown: DPM-DC inhibit)
CCOC(=O)c1cc2c(=O)n3ccccc3nc2n(CCCOC)c1=NC(C)=O	Fluor 339 460 2.4 (not shown: DPM-DC inhibit)
NS(=O)(=O)c1cc2c(cc1C(F)(F)F)NC(Cc1ccccc1)NS2(=O)=O (configuration not stated)	none
CN1CCC(N(C)CC(=O)Nc2cccc(Oc3ccccc3)c2)CC1	none
CC(C)Cc1nc(N2CCN(C(=O)C(C)C)CC2)c(C#N)c2c1CCC2	Fluor 339 460 2.1 (not shown: DPM-DC inhibit)
Cc1cc(NS(=O)(=O)c2ccc(-c3ccccc3)cc2)no1	none
C=CCn1c(N)c(C(=O)NCc2cccnc2)sc1=S	none
Cc1cc(Nc2cccc(F)c2)nc(-c2ccccc2O)n1	none
c1coc(-c2nnc(-c3cccs3)o2)c1	Fluor 339 460 3.4 (not shown: DPM-DC inhibit)
CN(C)CCCNCCCNC(=O)/C(=N\O)c1ccccn1	none
Clc1cccc(-c2nnc3sc(-c4ccc5c(c4)OCO5)nn23)c1	none
COc1ccc2cc3cc(C(=O)NCCN4CCc5ccccc5C4)oc3nc2c1	Fluor 339 460 5.1 (not shown: DPM-DC inhibit)
CCOc1cc(S(=O)(=O)N2CCC(Cc3ccccc3)CC2)c(OCC)cc1-n1cnnn1	none
Nc1cc(C2CCCC2)nn1-c1ccccc1	none
Clc1ccccc1OCCCCN1CCCC1	MK inhibit 40.0
CCOc1ccc2nc3ccc4[nH]onc4c3c2c1	Fluor 339 460 2.3 (not shown: DPM-DC inhibit)
COc1ccc(CN2CCN(c3cc(C)nc4c5c(C)cc(C)nc5nn34)CC2)cc1F	Fluor 339 460 3.9 (not shown: DPM-DC inhibit)
O=C(NCCCN1CCOCC1)c1c(O)c2ccccc2[nH]c1=O	none
c1nc(N2CCOCC2)c2sc3nc(N4CCOCC4)c4c(c3c2n1)CCCC4	none
Nc1cc(N)cc(-c2nc3ccccc3o2)c1	none
Cc1sc2ncnc(-n3cnc4ccccc43)c2c1C	Fluor 339 460 2
COCc1cc(=O)n2c([nH]c3ccccc32)c1C#N	Fluor 339 460 4.8 (not shown: DPM-DC inhibit)
O=C(CSc1nc(-c2ccco2)cc(C(F)(F)F)n1)NC1CCCC1	none
